Experimental data reported in paper PMC7862700, “An all-to-all approach to the identification of sequence-specific readers for epigenetic DNA modifications on cytosine”.

Tests used:
Assay in all cases: DAPPL (digital affinity profiling via proximity ligation, sequencing); 10 mM Tris-HCl pH 7.5, 50 mM NaCl, 1 mM DTT, 4% glycerol, room temperature, 30 min; GST-TFs on glutathione beads, 16-mer random dsDNA library, 0.1% formaldehyde crosslink after washing; high values mean tight binding
[1] = biological target: T1, FEV (Homo sapiens, UniProt Q99581 1-238); conditions: protein: recombinant; tags: N-terminal GST; dsDNA, one strand shown
T1 sequence: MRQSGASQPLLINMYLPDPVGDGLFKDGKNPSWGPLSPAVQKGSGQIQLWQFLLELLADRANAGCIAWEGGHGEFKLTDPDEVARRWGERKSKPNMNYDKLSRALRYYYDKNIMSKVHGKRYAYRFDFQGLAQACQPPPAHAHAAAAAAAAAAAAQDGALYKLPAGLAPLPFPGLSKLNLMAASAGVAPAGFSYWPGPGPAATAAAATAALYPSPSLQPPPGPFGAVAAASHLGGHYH
In short: (§1)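 Yeast served to express human transcription factors as GST fusions, which were then captured on glutathione beads and labelled with DNA barcodes. Pooled with a tag-only sample, they were incubated with 200 nmole of a 16-mer random double-stranded DNA library for 30 min at room temperature in Tris/NaCl/DTT/glycerol buffer, washed, crosslinked with 0.1% formaldehyde, ligated by proximity, amplified by PCR and sequenced. Dividing each hexamer's read frequency for a factor by its frequency for the tag-only sample gives the binding signal.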

[2] = biological target: ETV5 (Homo sapiens, UniProt P41161 1-510); conditions: protein: recombinant; tags: N-terminal GST; dsDNA, one strand shown
ETV5, sequence (P41161 whole entry): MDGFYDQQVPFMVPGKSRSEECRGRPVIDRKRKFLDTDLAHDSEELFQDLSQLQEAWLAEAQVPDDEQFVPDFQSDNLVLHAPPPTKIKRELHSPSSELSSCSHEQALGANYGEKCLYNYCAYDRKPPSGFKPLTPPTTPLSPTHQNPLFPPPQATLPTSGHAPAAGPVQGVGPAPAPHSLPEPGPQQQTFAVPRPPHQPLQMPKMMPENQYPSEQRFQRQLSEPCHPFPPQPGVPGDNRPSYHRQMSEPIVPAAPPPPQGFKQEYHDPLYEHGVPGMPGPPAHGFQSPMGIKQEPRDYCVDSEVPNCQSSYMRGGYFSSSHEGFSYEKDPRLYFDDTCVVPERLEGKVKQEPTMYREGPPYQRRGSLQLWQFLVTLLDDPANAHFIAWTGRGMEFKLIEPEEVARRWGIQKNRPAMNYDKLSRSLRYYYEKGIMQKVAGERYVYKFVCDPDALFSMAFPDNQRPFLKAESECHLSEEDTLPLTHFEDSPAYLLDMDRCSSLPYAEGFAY
In short: as §1

[3] = biological target: HSF1 (Homo sapiens, UniProt Q00613 1-529); conditions: protein: recombinant; tags: N-terminal GST; chain copies: 3; dsDNA, one strand shown
HSF1, sequence (Q00613 whole entry): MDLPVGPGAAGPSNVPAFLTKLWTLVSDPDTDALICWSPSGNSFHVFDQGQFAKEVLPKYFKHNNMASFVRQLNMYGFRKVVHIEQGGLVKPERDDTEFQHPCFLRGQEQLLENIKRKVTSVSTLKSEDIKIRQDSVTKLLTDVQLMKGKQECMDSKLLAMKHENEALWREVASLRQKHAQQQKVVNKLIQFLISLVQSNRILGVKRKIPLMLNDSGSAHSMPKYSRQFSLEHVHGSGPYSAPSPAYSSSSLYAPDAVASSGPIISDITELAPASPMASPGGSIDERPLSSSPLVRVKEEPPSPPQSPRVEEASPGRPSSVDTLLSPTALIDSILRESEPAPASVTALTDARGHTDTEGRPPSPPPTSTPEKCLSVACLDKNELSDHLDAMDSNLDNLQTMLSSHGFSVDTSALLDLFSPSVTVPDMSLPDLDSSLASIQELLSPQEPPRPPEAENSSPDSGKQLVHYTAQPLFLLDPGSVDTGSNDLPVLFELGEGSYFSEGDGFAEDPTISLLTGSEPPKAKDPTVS
In short: as §1

[4] = biological target: T2, SPIC (Homo sapiens, UniProt Q8N5J4 1-248); conditions: protein: recombinant; tags: N-terminal GST; dsDNA, one strand shown
T2 sequence: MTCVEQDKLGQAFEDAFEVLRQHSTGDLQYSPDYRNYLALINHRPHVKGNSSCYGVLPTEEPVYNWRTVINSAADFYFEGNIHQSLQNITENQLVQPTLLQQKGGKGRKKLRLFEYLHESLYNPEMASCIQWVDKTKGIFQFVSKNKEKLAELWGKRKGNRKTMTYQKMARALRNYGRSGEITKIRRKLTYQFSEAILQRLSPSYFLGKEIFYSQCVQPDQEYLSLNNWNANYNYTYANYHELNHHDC
In short: as §1

[5] = biological target: ELF4 (Homo sapiens, UniProt Q99607 1-663); conditions: protein: recombinant; tags: N-terminal GST; dsDNA, one strand shown
ELF4, sequence (Q99607 whole entry): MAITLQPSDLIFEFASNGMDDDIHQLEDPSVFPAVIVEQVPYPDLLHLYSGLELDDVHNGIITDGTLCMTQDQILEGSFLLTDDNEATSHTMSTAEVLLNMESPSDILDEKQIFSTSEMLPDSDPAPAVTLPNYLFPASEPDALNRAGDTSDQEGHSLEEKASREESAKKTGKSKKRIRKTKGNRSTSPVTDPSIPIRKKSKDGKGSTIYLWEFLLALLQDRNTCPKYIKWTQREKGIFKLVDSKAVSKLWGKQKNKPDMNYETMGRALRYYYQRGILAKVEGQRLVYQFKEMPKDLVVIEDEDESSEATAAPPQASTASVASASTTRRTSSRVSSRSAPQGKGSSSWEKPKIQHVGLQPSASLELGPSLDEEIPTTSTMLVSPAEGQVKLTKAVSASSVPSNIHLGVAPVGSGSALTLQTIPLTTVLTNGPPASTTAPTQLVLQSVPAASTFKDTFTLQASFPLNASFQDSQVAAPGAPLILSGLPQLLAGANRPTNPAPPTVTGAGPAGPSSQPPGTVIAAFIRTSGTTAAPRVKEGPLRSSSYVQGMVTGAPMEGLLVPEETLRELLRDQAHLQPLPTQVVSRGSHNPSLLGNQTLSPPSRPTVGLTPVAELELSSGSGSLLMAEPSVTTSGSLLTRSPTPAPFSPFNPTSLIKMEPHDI
In short: as §1

[6] = biological target: T3, ELK4 (Homo sapiens, UniProt P28324-2 1-405); conditions: protein: recombinant; tags: N-terminal GST; dsDNA, one strand shown
T3 sequence: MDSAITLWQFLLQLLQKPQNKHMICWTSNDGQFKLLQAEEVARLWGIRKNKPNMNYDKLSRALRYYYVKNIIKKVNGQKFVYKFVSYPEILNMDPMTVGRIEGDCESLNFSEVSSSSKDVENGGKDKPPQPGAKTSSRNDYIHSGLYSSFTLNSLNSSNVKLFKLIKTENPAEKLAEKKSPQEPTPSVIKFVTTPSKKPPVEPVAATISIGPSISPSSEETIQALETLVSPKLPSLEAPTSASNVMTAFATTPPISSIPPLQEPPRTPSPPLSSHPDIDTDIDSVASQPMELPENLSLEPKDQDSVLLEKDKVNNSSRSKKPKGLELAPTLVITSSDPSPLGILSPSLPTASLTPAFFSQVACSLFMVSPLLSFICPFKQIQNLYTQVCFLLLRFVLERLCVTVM
In short: as §1

[7] = biological target: T4, ETV2 (Homo sapiens, UniProt O00321 1-342); conditions: protein: recombinant; tags: N-terminal GST; dsDNA, one strand shown
T4 sequence: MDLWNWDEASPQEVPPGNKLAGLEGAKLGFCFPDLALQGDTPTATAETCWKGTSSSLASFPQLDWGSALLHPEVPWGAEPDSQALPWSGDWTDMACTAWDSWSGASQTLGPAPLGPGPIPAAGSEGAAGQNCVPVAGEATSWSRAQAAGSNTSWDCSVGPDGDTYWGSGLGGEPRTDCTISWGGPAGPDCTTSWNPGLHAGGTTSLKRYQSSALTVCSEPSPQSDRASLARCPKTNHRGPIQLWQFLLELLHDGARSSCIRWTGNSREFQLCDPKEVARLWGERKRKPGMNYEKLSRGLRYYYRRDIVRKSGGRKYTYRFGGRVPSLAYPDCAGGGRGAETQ
In short: as §1

[8] = biological target: T5, ELF3 (Homo sapiens, UniProt P78545 1-371); conditions: protein: recombinant; tags: N-terminal GST; dsDNA, one strand shown
T5 sequence: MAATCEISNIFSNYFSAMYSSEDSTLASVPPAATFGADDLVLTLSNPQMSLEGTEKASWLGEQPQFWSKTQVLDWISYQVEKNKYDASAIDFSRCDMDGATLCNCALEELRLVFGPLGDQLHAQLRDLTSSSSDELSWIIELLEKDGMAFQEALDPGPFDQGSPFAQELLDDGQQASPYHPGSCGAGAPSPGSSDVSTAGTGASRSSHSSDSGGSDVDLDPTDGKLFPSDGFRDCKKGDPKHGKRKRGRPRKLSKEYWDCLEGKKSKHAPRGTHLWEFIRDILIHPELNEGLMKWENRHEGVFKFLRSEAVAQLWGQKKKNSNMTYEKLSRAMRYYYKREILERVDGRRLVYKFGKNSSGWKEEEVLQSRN
In short: as §1

[9] = biological target: CRX (Homo sapiens, UniProt O43186 1-299); conditions: protein: recombinant; tags: N-terminal GST; dsDNA, one strand shown
CRX, sequence (O43186 whole entry): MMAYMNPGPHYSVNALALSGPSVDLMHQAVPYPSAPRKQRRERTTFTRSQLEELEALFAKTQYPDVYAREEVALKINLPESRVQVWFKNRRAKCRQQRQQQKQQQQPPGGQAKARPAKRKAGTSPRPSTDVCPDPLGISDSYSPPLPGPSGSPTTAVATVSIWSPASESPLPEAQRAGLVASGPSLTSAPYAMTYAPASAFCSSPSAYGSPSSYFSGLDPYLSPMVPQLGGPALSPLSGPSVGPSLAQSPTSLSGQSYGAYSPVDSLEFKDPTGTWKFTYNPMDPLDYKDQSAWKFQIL
In short: as §1

[10] = biological target: ETV1 (Homo sapiens, UniProt P50549 1-477); conditions: protein: recombinant; tags: N-terminal GST; dsDNA, one strand shown
ETV1, sequence (P50549 whole entry): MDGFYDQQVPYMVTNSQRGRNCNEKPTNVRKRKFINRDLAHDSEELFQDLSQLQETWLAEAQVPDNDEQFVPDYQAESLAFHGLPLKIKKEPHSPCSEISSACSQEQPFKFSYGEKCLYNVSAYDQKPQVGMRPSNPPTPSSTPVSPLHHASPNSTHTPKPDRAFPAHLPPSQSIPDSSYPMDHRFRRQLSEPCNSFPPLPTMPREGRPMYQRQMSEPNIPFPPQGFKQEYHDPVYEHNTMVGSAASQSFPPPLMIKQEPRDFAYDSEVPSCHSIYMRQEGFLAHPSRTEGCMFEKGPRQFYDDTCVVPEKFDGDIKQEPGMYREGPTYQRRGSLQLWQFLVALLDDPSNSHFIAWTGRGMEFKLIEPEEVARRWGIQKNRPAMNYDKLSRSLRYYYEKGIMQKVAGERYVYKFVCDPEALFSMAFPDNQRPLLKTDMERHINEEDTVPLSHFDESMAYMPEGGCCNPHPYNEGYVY
In short: as §1

Row | Sequence | binding signal [1] | binding signal [2] | binding signal [3] | binding signal [4] | binding signal [5] | binding signal [6] | binding signal [7] | binding signal [8] | binding signal [9] | binding signal [10]
1 | TCAATT | 1.16 fold enrichment (6-mer frequency, TF over GST control) | 1.21 fold enrichment (6-mer frequency, TF over GST control) | 1.1 fold enrichment (6-mer frequency, TF over GST control) | 1.14 fold enrichment (6-mer frequency, TF over GST control) | 1.18 fold enrichment (6-mer frequency, TF over GST control) | 1.08 fold enrichment (6-mer frequency, TF over GST control) | 1.24 fold enrichment (6-mer frequency, TF over GST control) | 1.12 fold enrichment (6-mer frequency, TF over GST control) | 1.17 fold enrichment (6-mer frequency, TF over GST control) | 1.14 fold enrichment (6-mer frequency, TF over GST control)
2 | TTGCTA | 1.24 fold enrichment (6-mer frequency, TF over GST control) | 1.3 fold enrichment (6-mer frequency, TF over GST control) | 1.48 fold enrichment (6-mer frequency, TF over GST control) | 1.4 fold enrichment (6-mer frequency, TF over GST control) | 1.29 fold enrichment (6-mer frequency, TF over GST control) | 1.46 fold enrichment (6-mer frequency, TF over GST control) | 1.35 fold enrichment (6-mer frequency, TF over GST control) | 1.31 fold enrichment (6-mer frequency, TF over GST control) | 1.5 fold enrichment (6-mer frequency, TF over GST control) | 1.37 fold enrichment (6-mer frequency, TF over GST control)
3 | ATATTT | 1.47 fold enrichment (6-mer frequency, TF over GST control) | 1.54 fold enrichment (6-mer frequency, TF over GST control) | 1.52 fold enrichment (6-mer frequency, TF over GST control) | 1.45 fold enrichment (6-mer frequency, TF over GST control) | 1.53 fold enrichment (6-mer frequency, TF over GST control) | 1.81 fold enrichment (6-mer frequency, TF over GST control) | 1.55 fold enrichment (6-mer frequency, TF over GST control) | 1.54 fold enrichment (6-mer frequency, TF over GST control) | 1.6 fold enrichment (6-mer frequency, TF over GST control) | 1.56 fold enrichment (6-mer frequency, TF over GST control)
4 | ATATTC | 1.19 fold enrichment (6-mer frequency, TF over GST control) | 1.27 fold enrichment (6-mer frequency, TF over GST control) | 2.2 fold enrichment (6-mer frequency, TF over GST control) | 1.3 fold enrichment (6-mer frequency, TF over GST control) | 1.29 fold enrichment (6-mer frequency, TF over GST control) | 1.31 fold enrichment (6-mer frequency, TF over GST control) | 1.22 fold enrichment (6-mer frequency, TF over GST control) | 1.38 fold enrichment (6-mer frequency, TF over GST control) | 1.51 fold enrichment (6-mer frequency, TF over GST control) | 1.26 fold enrichment (6-mer frequency, TF over GST control)
5 | TTACCG | 1.26 fold enrichment (6-mer frequency, TF over GST control) | 1.23 fold enrichment (6-mer frequency, TF over GST control) | 1.25 fold enrichment (6-mer frequency, TF over GST control) | 1.16 fold enrichment (6-mer frequency, TF over GST control) | 1.13 fold enrichment (6-mer frequency, TF over GST control) | 1.16 fold enrichment (6-mer frequency, TF over GST control) | 1.12 fold enrichment (6-mer frequency, TF over GST control) | 1.2 fold enrichment (6-mer frequency, TF over GST control) | 1.74 fold enrichment (6-mer frequency, TF over GST control) | 1.14 fold enrichment (6-mer frequency, TF over GST control)
6 | GTGGCT | 1.19 fold enrichment (6-mer frequency, TF over GST control) | 1.13 fold enrichment (6-mer frequency, TF over GST control) | 1.05 fold enrichment (6-mer frequency, TF over GST control) | 1.23 fold enrichment (6-mer frequency, TF over GST control) | 1.1 fold enrichment (6-mer frequency, TF over GST control) | 1.31 fold enrichment (6-mer frequency, TF over GST control) | 1.17 fold enrichment (6-mer frequency, TF over GST control) | 1.26 fold enrichment (6-mer frequency, TF over GST control) | 1.18 fold enrichment (6-mer frequency, TF over GST control) | 1.19 fold enrichment (6-mer frequency, TF over GST control)
7 | TAGATT | 1.14 fold enrichment (6-mer frequency, TF over GST control) | 1.12 fold enrichment (6-mer frequency, TF over GST control) | 2.19 fold enrichment (6-mer frequency, TF over GST control) | 1.28 fold enrichment (6-mer frequency, TF over GST control) | 1.19 fold enrichment (6-mer frequency, TF over GST control) | 1.29 fold enrichment (6-mer frequency, TF over GST control) | 1.13 fold enrichment (6-mer frequency, TF over GST control) | 1.07 fold enrichment (6-mer frequency, TF over GST control) | 2.29 fold enrichment (6-mer frequency, TF over GST control) | 1.22 fold enrichment (6-mer frequency, TF over GST control)
